# Reference: the OligoGym collection
# Target: MAN1C1
# Assay: pooled miR-30 sensor sort-seq; sequence = guide strand
# Conditions: shRNA
row,Sequence,sensor-assay potency score (higher = more potent)
1,TTTGTGTGTGTGCAAACACTGG,-1.13
2,TTCGATCTTCCTGAGGACCTTG,0.041
3,TTATTCGGAACACCTCTTCTCC,-0.384
4,TTAGCCTCCATATCTGTCTTGC,-0.298
5,TTCGGAACACCTCTTCTCCTGT,-0.298
6,TTGAGAACAGTCTCAAATCCTG,-0.222
7,TTGAACATAGGGTCAGTGTTGG,-0.0716
8,TTGTGTGTGTGCAAACACTGGG,0.0469
9,TAACGCTTATAGCTCTGCCAAG,-1.49
10,TATGACTCGTGACACGTCTTGG,-0.605
11,AATTGTGACAAAACTAAACTGT,0.356

# Target: MANEAL
# Assay: as above
# Conditions: shRNA
row,Sequence,sensor-assay potency score (higher = more potent)
1,ATGCTGGTGTCTATGTAGCCAG,-1.86
2,ATAGTACTTGCCATTGACCCTG,-0.405
3,ATGAACATGAGGTTGTTGGCAT,0.179
4,AAGTTCTTCACAGCTTTCCAGT,-0.845
5,TTGTGGTTGTTCCAGGGCCGAA,-1.8
6,TAGCTGGCCGAGATCTTGGGGT,-1.02
7,TTGATGAAGTGCTCCGCCCAGC,-0.595
8,TAGAAGGCGTGCAGGTCCGAGT,-1.05
9,TTTGATGAAGTGCTCCGCCCAG,-0.378
10,TTCTCTTTGATGAAGTGCTCCG,-0.00624
11,TAGTACTTGCCATTGACCCTGT,-0.0343
12,TACCACGAGTAGTAGAAGGCGT,-0.339
